# Source: PubChem BioAssay
# Shown are actives, neighbours in structure and some others; about 8.3% of the full set was active somewhere.
# Giardia killer – kills Giardia lamblia; activity change, % at 7.66 µM, hits read low; 340,000 compounds, 0.15% hits; Giardia lamblia trophozoite viability; in the data active = activity change below about -80%; inconclusive = between about -30% and that limit;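 note: parasites exposed to compound for two days anaerobically before the ATP read; % is set by controls: 0 for no effect and ±100 for the full control effect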
#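 Trophozoite viability was measured as ATP-dependent luminescence, read 15-30 min after reagent addition. Before that, parasites at 100 cells/well were exposed to compounds for 48 h, anaerobically, at 37 deg C.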
# SW480 rerep – DNA re-replication induction in SW480 cells | AID 624297 | Potency, µM (doses to about 46.1 µM), for the others: at the top dose re-replication activation, most hits filed as activators | 340,000 compounds, 1.8% hits | SW480 DNA re-replication, Hoechst DNA content imaging, 48 h; note: potency is the fitted concentration of half-maximal effect; % of control where 0% means no effect; nearly all actives have a fitted effect of over 55% in size
#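 Compounds, transferred as 23 nL by pin tool, were incubated with cells for 48 hr; DNA content per nucleus was then quantified by Hoechst staining and fluorescence plate imaging.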
# Gal4-VP16 FLuc – inhibits Gal4-VP16 luciferase reporter, ROR gamma counter-screen; Drosophila S2 Gal4-VP16 UAS-luciferase, luminescence, 20 h; 310,000 compounds, 3.5% hits; Potency, µM (series often up to 53.6 µM), without a hit: top-dose activity, negative = inhibition, actives largely listed as inhibitors;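 note: Gal4-VP16 expression switched on by copper sulfate through the metallothionein promoter; potency is the fitted concentration of half-maximal effect; % is set by controls: 0 for no effect and ±100 for the full control effect; nearly all actives have a fitted effect of over 50% in size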
# MCF10A rerep – DNA re-replication induction in MCF 10a cells; MCF 10A DNA re-replication, Hoechst nuclear intensity, 48 h; Potency, µM (series often up to 46.1 µM), for inactives: at the highest dose activity, positive = re-replication, hits mostly activators; 350,000 compounds, 2.9% hits; note: potency is the fitted concentration of half-maximal effect; % of control where 0% means no effect; nearly all actives have a fitted effect of over 50% in size
# Chronic BCR inh – chronic active BCR signaling inhibition; 340,000 compounds, 0.05% hits; Potency, µM (doses to about 46.1 µM), for inactives: at the highest dose activity change, negative = inhibition, most hits filed as inhibitors; ABC-DLBCL IkBa-CBG/CBR reporter, luminescence ratio, 4 h; active = well fitted inhibition curve with a large enough effect in the signal ratio, with a control signal flat, not every such curve was filed as active; inconclusive = small, poorly fitted or top-dose-only effect, or effect the other way, or a change in a side signal; the % refers to the signal ratio;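 note: potency is the fitted concentration of half-maximal effect; plate controls were basal doxycycline-induced cells for no effect and cells given 10 µM MG132 for full effect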
#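 Concentration-response series (up to 46 uM) were applied to TMD8 dual-reporter cells for 4 h at 37C with doxycycline. Green/red ratio, after filter-overlap correction, defined %Activity; red signal alone was normalised to basal cells and zero luminescence.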
# RORgamma inh – ROR gamma (mouse) transcription inhibition; P51450; Drosophila S2 Gal4-RORgamma UAS-luciferase reporter, 20 h; Potency, µM (series often up to 53.6 µM), for inactives: at the top dose activity change, negative = inhibition, most hits filed as inhibitors; 310,000 compounds, 5.4% hits; note: potency is the fitted concentration of half-maximal effect; % is set by controls: 0 for no effect and ±100 for the full control effect; nearly all actives have a fitted effect of over 60% in size
# Target sequence (P51450 whole entry, looked up, the tested form may be a part): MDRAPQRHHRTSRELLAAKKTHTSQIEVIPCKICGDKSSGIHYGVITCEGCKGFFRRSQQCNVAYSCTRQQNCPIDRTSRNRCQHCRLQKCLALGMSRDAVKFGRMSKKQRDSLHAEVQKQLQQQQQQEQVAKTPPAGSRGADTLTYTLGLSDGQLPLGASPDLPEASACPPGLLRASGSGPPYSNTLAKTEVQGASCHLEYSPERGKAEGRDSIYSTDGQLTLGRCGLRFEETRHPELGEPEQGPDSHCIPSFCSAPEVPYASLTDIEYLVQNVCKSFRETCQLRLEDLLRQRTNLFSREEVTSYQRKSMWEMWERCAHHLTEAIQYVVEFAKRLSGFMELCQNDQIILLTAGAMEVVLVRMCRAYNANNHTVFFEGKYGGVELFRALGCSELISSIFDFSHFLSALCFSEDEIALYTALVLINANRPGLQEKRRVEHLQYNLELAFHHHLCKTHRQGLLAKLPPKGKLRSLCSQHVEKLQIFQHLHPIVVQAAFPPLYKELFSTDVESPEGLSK
#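 Read-out: Photinus luciferase luminescence; inhibitors lower reporter signal. Insect Schneider cells with Gal4-ROR gamma fusion under metallothionein promoter, UAS reporter; 700 uM final copper sulfate induction, 20 hr, ambient temperature.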
# Numbers without * were called inactive; ? = inconclusive; . = no result given; ! = repeats disagree; [ ] = another dose, or the depositor's remark. Unless noted, calls come from the whole dose curve; as a rule, active = well fitted curve in the direction sought with a large enough effect; inconclusive = small, poorly fitted or top-dose-only effect, or another doubt; inactive = no such curve, though single readings can be large; an effect the other way counts as inactive or inconclusive.
SMILES,Giardia killer,SW480 rerep,Gal4-VP16 FLuc,MCF10A rerep,Chronic BCR inh,RORgamma inh
CC(=O)Nc1ccc(C(=O)CCl)cc1,3,4%,?,-21%,?,4.5µM*
O=C1SCCC1NC(=O)C(c1ccccc1)c1ccccc1 (stereo not drawn),-9,1%,8%,-2%,12%,-9%
CN(C)S(=O)(=O)Nc1ccc(Br)cc1F,4,0%,-7%,0%,2%,0%
COc1ccc(-c2cc(C(=O)N(C)CCc3ccc(OC)c(OC)c3)c3ccccc3n2)cc1,10,?,-9%,?,-8%,5µM*
CCOC(=O)C1(CCCc2ccccc2)CCN(Cc2cnc(C)s2)CC1,11,4%,-2%,?,2%,-2%
O=C(/C=C/c1ccc([N+](=O)[O-])cc1)NCc1cccnc1,-14,13%,20%,13%,-1%,19%
O=c1[nH]c(Cc2cccs2)nc2scc(-c3ccc(Cl)cc3)c12,-5,-8%,-1%,?,-2%,?
CC(C)C(C)NC(=O)COc1ccc(S(=O)(=O)N2CCOCC2)cc1Cl (stereo not drawn),-12,?,2%,0.58µM*,-7%,-8%
COc1ccc(C(=O)Nc2cccc(C)c2)cc1S(=O)(=O)N1CCOCC1,-9,?,6%,18µM*,0%,-7%
Cc1noc(NS(=O)(=O)c2ccc(NC(=O)CSc3nc4c(cc3C#N)CCC4)cc2)c1C,-28,0%,4%,?,-8%,-32%
CS(=O)(=O)N1CCC(Oc2cccc(C(=O)NCCCOc3cccnc3)c2)CC1,4,21%,-4%,14%,?,16%
CCOc1cc2[nH]c(=S)n(CCCOC)c(=O)c2cc1OCC,-8,0%,?,?,2%,11µM*
CC12CCCC(CC(=O)O)(C1)NC(=O)C2 (stereo not drawn),-10,1%,.,-8%,.,.
O=C(COc1ccccc1)Nc1ncn[nH]1,-13,-24%,-12%,14%,7%,-1%
O=C(NCC1CCCN(C2Cc3ccccc3C2)C1)c1cccs1 (stereo not drawn),-13,-10%,5%,-22%,?,-13%
Cc1ccc(C2C(C(=O)c3cc4ccccc4o3)=C(O)C(=O)N2c2cc(C)on2)cc1 (stereo not drawn),4,?,?,9.2µM*,8%,?
O=C(N/N=C/c1cccnc1)c1cc(-c2cccs2)nc2ccccc12,-4,?,4%,?,-5%,21%
NC(N)=N/N=C/c1ccc(Br)cc1,?,?,5%,18µM*,-28%,-7%
COc1ccc2c(c1)O[C@@H](c1ccc3c(c1)OCO3)[C@H](O)C2=O,.,.,-11%,.,.,0%
COc1cc(/C=C2\CC(C(C)(C)C)C/C(=C\c3cc(OC)c(OC)c(OC)c3)C2=O)cc(OC)c1OC (stereo not drawn),23,7.3µM*,-13%,3.3µM*,?,?
CCCN1CNc2c(c(=O)[nH]c(=S)n2CCC(C)(C)C)C1,2,.,.,.,.,.
COc1cc(O)c(CC=C(C)C)c(O)c1C(=O)CCc1ccc(O)cc1,-5,?,-5%,6.5µM*,?,-14%
O=[N+]([O-])c1ccc(-n2nnnc2-c2ccccc2)c([N+](=O)[O-])c1,-11,5.2µM*,5.6µM*,4.1µM*,?,4µM*
C/C(=N\NC(=O)c1ccc(CN2CCc3ccccc3C2)cc1)c1ccccc1O,0,21µM*,2.5µM*,23µM*,?,0.89µM*
CCCCCCc1cc2cc(C(=O)Nc3cccc(OC)c3)c(=O)oc2cc1O,8,?,-31%,?,?,6%[10 µM]
Cc1nnnn1/C(=C\c1ccccc1)C(=O)OCC(=O)N(C)C1CCS(=O)(=O)C1 (stereo not drawn),5,?,0%,-3%,?,11µM*
CC[C@@H]1OC(=O)[C@H](C)[C@H](O[C@@H]2C[C@](C)(OC)[C@H](O)[C@H](C)O2)[C@H](C)[C@H](O[C@@H]2O[C@@H](C)C[C@@H](N(C)C)[C@@H]2O)[C@](C)(O)C[C@H](C)[C@@H]2N[C@H](COCCOC)O[C@H]([C@@H]2C)[C@]1(C)O,.,.,0%[17 µM],.,.,22%[16.9 µM]
CCCn1nnc(NC(=S)NC(=O)c2ccc(-c3ccc(Br)cc3)o2)n1,-10,-7%,2.5µM*,2%,?,0.79µM*
O=C(NNC1=C(C(=O)C(F)(F)F)CCC1)c1cccc(Cl)c1,8,?,?,?,?,?
